DENV2 CPE = inhibitors of DENV2 cytopathic effect; 1.7% of 350,000 active; CPE inhibition, % at 9.99 µM; AID 651640; DENV2-infected cells, cytopathic effect rescue, plate reader; in the data active = CPE inhibition above about 20%, passing the limit was not always enough; tested in BHK-21 cells;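 also: 0% = median of neutral control wells and 100% = median of positive control wells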
ERp5 block = inhibitors of human ERp5; 0.05% of 350,000 active; inhibition, % at 9.99 µM; ERp5 insulin aggregation, absorbance 650 nm, 90 min;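 active = mean replicate inhibition above about 25%, with every replicate also reaching it, limit read from the data, passing the limit was not always enough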
Rtt109 Vps75 = inhibitors of Candida albicans Rtt109/Vps75 histone acetyltransferase; inhibition, % at 34.9 µM; Q5AAJ8; 0.16% of 330,000 active; purified Rtt109/Vps75, ThioGlo CoA-SH fluorescence, 4 h;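 active = inhibition of at least 50% in every replicate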
Target sequence (Q5AAJ8 whole entry, looked up): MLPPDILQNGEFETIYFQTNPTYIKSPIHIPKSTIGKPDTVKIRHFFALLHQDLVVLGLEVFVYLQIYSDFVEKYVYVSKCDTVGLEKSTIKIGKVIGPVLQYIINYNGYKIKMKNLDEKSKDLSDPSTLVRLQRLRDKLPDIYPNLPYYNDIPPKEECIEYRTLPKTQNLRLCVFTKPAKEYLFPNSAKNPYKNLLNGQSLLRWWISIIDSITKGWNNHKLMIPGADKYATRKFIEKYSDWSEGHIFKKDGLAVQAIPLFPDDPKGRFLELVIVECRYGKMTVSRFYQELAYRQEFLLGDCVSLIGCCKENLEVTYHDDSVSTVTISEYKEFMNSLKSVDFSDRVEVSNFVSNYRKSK
SIRT5 inh = inhibitors of human sirtuin-5 desuccinylase | Q9NXA8 | Purified SirT5, succinyl-peptide AMC, trypsin-coupled fluorescence | 1.1% of 330,000 active | inhibition, % at 15 µM; in the data active = inhibition above about 15%
PDI turbidity = PDI (human) enzyme inhibition; P07237; PDI insulin aggregation turbidity, A650, 90 min; inhibition, % at 10 µM; 0.052% of 350,000 active; AID 588391;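 active = mean inhibition across replicates of 30% or more, whatever share of single replicates reach that level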
An asterisk follows results filed as active; · = no result shown; ! = a repeat was not active. Shown are actives, neighbours in structure and some others; about 2.3% of the full set was active somewhere.

SMILES	DENV2 CPE	ERp5 block	Rtt109 Vps75	SIRT5 inh	PDI turbidity
COCC#Cc1cnc2c(c1)C(=O)N([C@@H](C)CO)C[C@H](C)[C@@H](CN(C)Cc1ccc(-c3ccccc3)cc1)O2	8.2	·	·	-1.2	·
CCN(CC)C(=O)[C@H]1C[C@H](CC(=O)NCCc2ccccn2)C(=O)N2CCc3c([nH]c4cc(-c5ccco5)ccc34)[C@]12C	0.5	-0.4	-0.9	-5.3	26.8
COc1ccc(CCN(C)C2CCCN(S(=O)(=O)N(C)C)C2)cc1OC (stereo not given)	5.8	21.8	0.0	15.2*	-2.9
Cc1cccc(C)c1-n1nnnc1C1(C)CCC(=O)N1Cc1cccs1 (stereo not given)	56.9*	-1.7	·	-6.1	·
CN(C)CC(=O)N[C@H]1CC[C@H](CCn2cc(C3CCCC3)nn2)O[C@H]1CO	0.0	-3.5	·	2.9	·
COc1ccc(NC(=O)Nc2cccc3c2O[C@@H](CN(C)C(=O)Nc2ccccc2)[C@H](C)CN([C@H](C)CO)C3=O)cc1	36.5*	-6.7	·	-6.5	·
C[C@@H]1CN([C@H](C)CO)C(=O)c2cccc(NC(=O)Nc3ccc4c(c3)OCO4)c2O[C@@H]1CN(C)C	-9.4	-7.9	·	-4.3	·
C[C@H](CO)N1C[C@H](C)[C@@H](CN(C)C(=O)c2ccccc2)Oc2ncc(C#CC3CC3)cc2C1=O	-3.5	-1.9	·	5.6	·
C[C@@H]1CN([C@H](C)CO)S(=O)(=O)c2ccc(C3=CCCCC3)cc2O[C@@H]1CN(C)C(=O)Cc1ccccc1	-2.6	-1.9	·	12.6	·
C[C@H](CO)N1C[C@H](C)[C@H](CN(C)C(=O)Nc2ccc3c(c2)OCO3)Oc2c(NC(=O)C3CCCCC3)cccc2C1=O	3.7	0.2	·	0.8	·
CO[C@H]1CN(C)C(=O)c2cc(NC(=O)CC(F)(F)F)ccc2OC[C@H](C)N(CC2CC2)C[C@H]1C	54.4*	·	·	·	·
COc1ccc(C#Cc2ccc([C@@H]3[C@@H](CO)N4CCCCN(S(=O)(=O)c5cn(C)cn5)C[C@H]34)cc2)cc1	43.2*	-1.8	·	2.3	·
COc1ccc(OC)c(CN2C(=O)CN(S(C)(=O)=O)CC2(C)C(=O)NCc2ccccc2)c1 (stereo not given)	32.4*	5.0	·	-1.9	·
CCCNC(=O)Nc1ccc2c(c1)OC[C@@H](C)N(Cc1ccc(-c3ccccn3)cc1)C[C@@H](C)[C@H](OC)CN(C)C2=O	1.8	13.9	·	·	·
C[C@H](CO)N1C[C@H](C)[C@H](CN(C)C(=O)Nc2ccc3c(c2)OCO3)Oc2c(NC(=O)Nc3ccc(C(F)(F)F)cc3)cccc2C1=O	-5.2	·	·	·	·
N#C/C(=C\c1ccccc1OCc1ccc(C(=O)O)cc1)C(=O)Nc1ccc(O)cc1	-1.8	-0.6	-16.8	0.6	50.9*
C[C@@H]1CCCCO[C@@H](CN(C)S(C)(=O)=O)[C@H](C)CN([C@@H](C)CO)C(=O)c2cc(NC(=O)c3ccccc3)ccc2O1	4.6	0.6	·	-0.2	·
COc1cccc(C(=O)N2C[C@H]3[C@@H](c4ccccc42)[C@H](CO)N3C(C)=O)c1	-1.0	3.4	·	2.4	·
O=C(Cc1cccs1)NCCc1ccc(F)cc1	-2.0	-0.5	1.0	-1.9	2.3
C[C@H](CO)N1C[C@H](C)[C@H](CN(C)C(=O)c2ccncc2)Oc2cc(C3=CCCCC3)ccc2S1(=O)=O	12.7	1.7	·	-1.6	·
NC(=O)CSc1nc2ccccc2n1-c1ccccc1	·	-7.3	-4.2	26.1*	-5.6
CN(C)C(=O)c1cccc(-c2ccc3c(c2)[C@H]2[C@H](CCN2C(=O)C2CCCCC2)[C@@H](CO)N3)c1	5.0	·	·	·	·
CCN1CCN(C(c2cccs2)C(C)NC(=S)Nc2cc(C)ccc2C)CC1 (stereo not given)	-6.8	-0.4	3.8	15.6*	-12.1
O=C(NCCN1CCCC(O)C1)c1cc(COc2ccc(F)cc2Cl)on1 (stereo not given)	-1.4	2.7	-8.1	24.3*	-4.8
C[C@H](CO)N1C[C@H](C)[C@@H](CN(C)C(=O)C2CCOCC2)Oc2ncc(C3=CCCCC3)cc2C1=O	45.3*	8.1	·	-0.6	·
CO[C@H]1CN(C)C(=O)c2cc(NC(C)=O)ccc2OC[C@@H](C)N(Cc2ccccc2C(=O)O)C[C@@H]1C	12.3	-0.8	·	-4.7	·
C[C@@H](NC(=O)C[C@@H]1C[C@H]2c3cc(NC(=O)NC4CCCC4)ccc3O[C@H]2[C@H](CO)O1)c1ccccc1	2.1	2.3	·	-2.3	·
Cn1cnc(S(=O)(=O)N2CCCCN3[C@H](C2)[C@H](c2ccc(C4=CCCC4)cc2)[C@@H]3CO)c1	-2.6	-2.0	·	1.0	·
C[C@H](CO)N1C[C@H](C)[C@@H](CN(C)S(C)(=O)=O)Oc2ccc(NC(=O)Nc3ccccc3)cc2C1=O	88.5*!	-0.8	-9.8	-0.6	-4.3
